For some of these results: Results with a measured potency or affinity are listed apart.

Common to all, as to parameters: scale not given: direction of the effect not stated beside the values
For assay [1], the target named is Protein translocase subunit SecA (Escherichia coli (strain K12)) (UniProt P10408). The assay is described as follows: Assay to Identify E. coli SecA ATPase Inhibitors. In kind it is functional. Conditions: 30 µM.
For assay [2], the target named is T1, Ubiquitin-activating enzyme e1, putative (Leishmania donovani (strain BPK282A1)) (UniProt E9BSI1).
T1 sequence (whole entry): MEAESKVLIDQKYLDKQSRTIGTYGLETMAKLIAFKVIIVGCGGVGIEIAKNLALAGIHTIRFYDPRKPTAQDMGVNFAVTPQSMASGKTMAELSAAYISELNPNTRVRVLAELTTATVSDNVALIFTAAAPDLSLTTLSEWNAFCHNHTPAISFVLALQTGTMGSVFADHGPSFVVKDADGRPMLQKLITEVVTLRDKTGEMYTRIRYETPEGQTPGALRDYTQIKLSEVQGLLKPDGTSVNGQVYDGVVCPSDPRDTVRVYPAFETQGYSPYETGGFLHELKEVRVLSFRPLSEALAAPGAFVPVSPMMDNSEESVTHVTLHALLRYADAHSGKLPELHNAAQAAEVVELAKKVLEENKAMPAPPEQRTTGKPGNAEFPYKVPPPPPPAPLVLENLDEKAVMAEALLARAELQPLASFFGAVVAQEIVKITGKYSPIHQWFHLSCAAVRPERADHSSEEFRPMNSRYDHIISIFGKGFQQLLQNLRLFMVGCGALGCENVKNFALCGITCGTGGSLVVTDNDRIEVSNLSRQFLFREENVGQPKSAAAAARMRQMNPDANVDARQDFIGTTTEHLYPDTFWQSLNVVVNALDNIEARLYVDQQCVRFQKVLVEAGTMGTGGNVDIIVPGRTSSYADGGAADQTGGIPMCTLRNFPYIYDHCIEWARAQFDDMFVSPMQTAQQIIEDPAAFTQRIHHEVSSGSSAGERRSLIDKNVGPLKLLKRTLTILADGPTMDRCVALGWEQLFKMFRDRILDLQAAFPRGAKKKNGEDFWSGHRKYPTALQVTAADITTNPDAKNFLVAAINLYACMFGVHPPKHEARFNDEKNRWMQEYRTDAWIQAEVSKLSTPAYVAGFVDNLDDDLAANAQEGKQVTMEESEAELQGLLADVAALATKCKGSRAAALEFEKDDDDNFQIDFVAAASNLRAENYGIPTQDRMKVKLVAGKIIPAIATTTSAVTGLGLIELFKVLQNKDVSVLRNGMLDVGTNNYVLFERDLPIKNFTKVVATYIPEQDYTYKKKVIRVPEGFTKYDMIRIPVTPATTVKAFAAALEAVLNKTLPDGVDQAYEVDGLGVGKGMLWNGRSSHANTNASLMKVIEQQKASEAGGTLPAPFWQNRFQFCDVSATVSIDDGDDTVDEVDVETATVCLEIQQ
The assay is described as follows: Leishmania donovani Ubiquitin Activating Enzyme (LdE1). Conditions: 30 µM. The format is functional.

For assay [3], the target named is T2, Aspartate--tRNA(Asp/Asn) ligase (Mycobacterium tuberculosis (strain ATCC 25618 / H37Rv)) (UniProt P9WFW3). Further: in the data most compounds retested in dose-response had high values.
T2 sequence (whole entry): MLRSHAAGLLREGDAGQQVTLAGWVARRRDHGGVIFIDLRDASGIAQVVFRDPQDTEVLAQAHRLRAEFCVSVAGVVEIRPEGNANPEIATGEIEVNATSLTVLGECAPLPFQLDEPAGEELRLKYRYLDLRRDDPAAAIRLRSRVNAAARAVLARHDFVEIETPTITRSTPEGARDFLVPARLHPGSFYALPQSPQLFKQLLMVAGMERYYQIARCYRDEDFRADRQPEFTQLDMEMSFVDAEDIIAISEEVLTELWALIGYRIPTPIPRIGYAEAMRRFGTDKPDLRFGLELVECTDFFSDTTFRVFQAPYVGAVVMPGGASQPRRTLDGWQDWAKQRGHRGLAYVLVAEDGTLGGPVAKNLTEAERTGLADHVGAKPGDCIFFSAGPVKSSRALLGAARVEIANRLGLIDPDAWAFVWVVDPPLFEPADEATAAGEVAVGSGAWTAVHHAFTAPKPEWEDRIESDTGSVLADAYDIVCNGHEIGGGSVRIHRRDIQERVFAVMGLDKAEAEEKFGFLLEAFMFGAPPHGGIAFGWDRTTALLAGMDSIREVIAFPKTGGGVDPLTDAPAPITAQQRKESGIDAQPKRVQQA
The assay is described as follows: Assay for Asp RNA synthetase-1 from Mycobacterium tuberculosis. The format is functional. Conditions: 30 µM.

Assay [4] has as its target Sialic acid-binding Ig-like lectin 9 (Homo sapiens) (UniProt Q9Y336). As to the kind of experiment: Hs-Siglec9 ALPHAscreen SOP 20170721. Conditions: 10 µM. On the technique in general: Alpha assays give light when donor and acceptor beads are brought close together.
A further assay deals with Trypanosoma cruzi. The assay is described as follows: Trypanosoma cruzi phosphomannomutase and mannose-1-phosphate guanylyltransferase assay. In kind it is functional. Conditions: 10 µM.
Assay [5] addresses T3, Arginase-2, mitochondrial (Homo sapiens) (UniProt P78540).
T3 sequence (whole entry): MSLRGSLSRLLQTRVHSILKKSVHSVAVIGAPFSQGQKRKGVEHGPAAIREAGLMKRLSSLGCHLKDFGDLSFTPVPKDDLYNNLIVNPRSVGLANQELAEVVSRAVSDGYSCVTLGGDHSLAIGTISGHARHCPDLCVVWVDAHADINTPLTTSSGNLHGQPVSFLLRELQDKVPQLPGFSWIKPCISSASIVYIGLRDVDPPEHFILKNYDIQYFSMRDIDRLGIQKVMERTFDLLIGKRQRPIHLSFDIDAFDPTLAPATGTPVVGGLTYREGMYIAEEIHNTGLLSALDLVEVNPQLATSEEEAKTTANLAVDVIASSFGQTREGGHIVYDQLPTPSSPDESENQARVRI
As to the kind of experiment: in vitro enzyme assay to detect the production of urea directly proportional to the activity of Arginase II. Further: in the data most compounds retested in dose-response had high values. The format is functional. Conditions: 33.3 µM.

In assay [6] the target is T4, Proteasome subunit beta (Trypanosoma cruzi) (UniProt O96673).
T4 sequence (whole entry): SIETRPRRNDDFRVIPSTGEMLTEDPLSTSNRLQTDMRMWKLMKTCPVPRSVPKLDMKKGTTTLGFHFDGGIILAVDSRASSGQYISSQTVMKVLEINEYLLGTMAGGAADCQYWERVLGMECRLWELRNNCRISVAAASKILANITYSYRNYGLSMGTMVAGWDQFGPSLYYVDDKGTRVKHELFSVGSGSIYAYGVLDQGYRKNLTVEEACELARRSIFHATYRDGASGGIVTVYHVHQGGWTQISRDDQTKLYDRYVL
As to the kind of experiment: Trypanosoma cruzi proteasome chymotrypsin-like activity (TcProtChymo) assay. Further: in the data most compounds retested in dose-response had high values. The format is functional. Conditions: 9.37 µM.

The species named for a further assay is Homo sapiens. The assay is described as follows: To identify inhibition of the IFN signalling (Jak-Stat) pathway via expression of an eGFP reporter gene under the control of an IFN-stimulated response element (ISRE) containing MxA promoter. The format is functional. Conditions: 30 µM.
In assay [7] the target is Shiga toxin 2 (Escherichia coli O157:H7) (UniProt P09385+P09386). As to the kind of experiment: E. coli 0.157:H7 Shiga Toxin SOP - stx2 screening assay. Conditions: 30 µM. In kind it is functional.
The target of assay [8] is T5, Tyrosyl-tRNA synthetase, putative (Trypanosoma cruzi (strain CL Brener)) (UniProt Q4DSP6).
T5 sequence (whole entry): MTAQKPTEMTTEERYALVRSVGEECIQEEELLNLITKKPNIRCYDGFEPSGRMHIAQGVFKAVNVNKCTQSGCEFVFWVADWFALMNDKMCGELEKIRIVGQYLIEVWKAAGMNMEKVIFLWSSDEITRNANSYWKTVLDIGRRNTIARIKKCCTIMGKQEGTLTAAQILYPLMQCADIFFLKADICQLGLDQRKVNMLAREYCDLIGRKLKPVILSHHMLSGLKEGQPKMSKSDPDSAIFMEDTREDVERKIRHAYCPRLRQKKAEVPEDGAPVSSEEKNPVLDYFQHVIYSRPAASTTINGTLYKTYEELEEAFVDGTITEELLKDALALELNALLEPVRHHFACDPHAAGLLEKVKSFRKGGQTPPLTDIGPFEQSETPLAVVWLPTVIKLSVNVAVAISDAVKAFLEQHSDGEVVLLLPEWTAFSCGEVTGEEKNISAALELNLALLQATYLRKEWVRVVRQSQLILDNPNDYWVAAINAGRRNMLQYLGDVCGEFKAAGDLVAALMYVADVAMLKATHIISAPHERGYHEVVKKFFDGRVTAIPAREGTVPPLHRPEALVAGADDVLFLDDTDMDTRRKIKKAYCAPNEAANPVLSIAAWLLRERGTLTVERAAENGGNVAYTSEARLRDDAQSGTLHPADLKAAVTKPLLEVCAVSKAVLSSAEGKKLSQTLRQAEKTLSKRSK
As to the kind of experiment: Trypanosoma cruzi tyrosyl tRNA synthetase (TcYRS) _High Tyrosine SOP. Further: in the data most compounds retested in dose-response had high values. In kind it is functional. Conditions: 30 µM.

Assay [9] deals with T5, Tyrosyl-tRNA synthetase, putative (Trypanosoma cruzi (strain CL Brener)). As to the kind of experiment: Trypanosoma cruzi tyrosyl tRNA synthetase (TcYRS) SOP. The format is functional. Conditions: 30 µM.
Assay [10] addresses Chromo domain-containing protein 1 (Saccharomyces cerevisiae (strain ATCC 204508 / S288c) (Baker's yeast)) (UniProt P32657). The assay is described as follows: ScCHD-1 Enzyme Inhibition Assay. Further: in the data most compounds retested in dose-response had high values. The format is functional. Conditions: 30 µM.

Chromo domain-containing protein 1 (Saccharomyces cerevisiae (strain ATCC 204508 / S288c) (Baker's yeast)), sequence (P32657 whole entry, the tested form may be a part): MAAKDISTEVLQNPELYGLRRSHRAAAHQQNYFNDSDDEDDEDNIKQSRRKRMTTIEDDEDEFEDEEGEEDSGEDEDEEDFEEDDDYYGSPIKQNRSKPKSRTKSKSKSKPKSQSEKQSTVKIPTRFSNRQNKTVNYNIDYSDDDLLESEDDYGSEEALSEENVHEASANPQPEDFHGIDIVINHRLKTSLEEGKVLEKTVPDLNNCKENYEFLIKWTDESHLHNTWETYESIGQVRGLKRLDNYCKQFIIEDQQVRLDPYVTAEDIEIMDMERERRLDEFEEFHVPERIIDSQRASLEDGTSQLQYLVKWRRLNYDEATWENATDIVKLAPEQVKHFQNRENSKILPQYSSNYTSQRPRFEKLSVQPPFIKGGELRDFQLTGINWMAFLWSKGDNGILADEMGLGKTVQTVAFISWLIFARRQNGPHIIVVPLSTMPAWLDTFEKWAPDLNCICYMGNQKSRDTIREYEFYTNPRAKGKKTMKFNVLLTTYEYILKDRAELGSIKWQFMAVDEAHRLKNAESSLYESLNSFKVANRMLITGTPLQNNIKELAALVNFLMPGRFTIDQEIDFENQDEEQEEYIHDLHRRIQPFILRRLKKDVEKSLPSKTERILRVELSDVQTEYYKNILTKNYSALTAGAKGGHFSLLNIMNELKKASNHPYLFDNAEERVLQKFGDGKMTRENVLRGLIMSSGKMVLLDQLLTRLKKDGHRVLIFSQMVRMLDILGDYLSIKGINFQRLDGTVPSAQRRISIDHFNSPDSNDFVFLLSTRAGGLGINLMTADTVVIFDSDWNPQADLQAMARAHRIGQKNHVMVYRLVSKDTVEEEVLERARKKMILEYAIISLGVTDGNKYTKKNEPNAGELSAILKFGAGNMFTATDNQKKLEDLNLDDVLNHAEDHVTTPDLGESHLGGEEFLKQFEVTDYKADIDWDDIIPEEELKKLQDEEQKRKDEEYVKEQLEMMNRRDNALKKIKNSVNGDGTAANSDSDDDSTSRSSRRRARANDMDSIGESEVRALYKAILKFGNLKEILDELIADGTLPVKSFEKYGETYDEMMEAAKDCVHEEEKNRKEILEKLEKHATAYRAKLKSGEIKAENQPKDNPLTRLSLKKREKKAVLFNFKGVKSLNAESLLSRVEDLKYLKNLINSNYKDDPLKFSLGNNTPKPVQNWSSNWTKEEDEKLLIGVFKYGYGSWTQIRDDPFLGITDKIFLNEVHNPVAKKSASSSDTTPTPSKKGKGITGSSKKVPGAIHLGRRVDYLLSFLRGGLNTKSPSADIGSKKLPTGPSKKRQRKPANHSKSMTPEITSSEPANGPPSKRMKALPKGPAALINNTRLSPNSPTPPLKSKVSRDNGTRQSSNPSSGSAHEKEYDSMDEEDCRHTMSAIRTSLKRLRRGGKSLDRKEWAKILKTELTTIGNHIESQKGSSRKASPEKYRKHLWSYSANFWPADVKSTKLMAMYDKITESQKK
Protein translocase subunit SecA (Escherichia coli (strain K12)), sequence (P10408 whole entry): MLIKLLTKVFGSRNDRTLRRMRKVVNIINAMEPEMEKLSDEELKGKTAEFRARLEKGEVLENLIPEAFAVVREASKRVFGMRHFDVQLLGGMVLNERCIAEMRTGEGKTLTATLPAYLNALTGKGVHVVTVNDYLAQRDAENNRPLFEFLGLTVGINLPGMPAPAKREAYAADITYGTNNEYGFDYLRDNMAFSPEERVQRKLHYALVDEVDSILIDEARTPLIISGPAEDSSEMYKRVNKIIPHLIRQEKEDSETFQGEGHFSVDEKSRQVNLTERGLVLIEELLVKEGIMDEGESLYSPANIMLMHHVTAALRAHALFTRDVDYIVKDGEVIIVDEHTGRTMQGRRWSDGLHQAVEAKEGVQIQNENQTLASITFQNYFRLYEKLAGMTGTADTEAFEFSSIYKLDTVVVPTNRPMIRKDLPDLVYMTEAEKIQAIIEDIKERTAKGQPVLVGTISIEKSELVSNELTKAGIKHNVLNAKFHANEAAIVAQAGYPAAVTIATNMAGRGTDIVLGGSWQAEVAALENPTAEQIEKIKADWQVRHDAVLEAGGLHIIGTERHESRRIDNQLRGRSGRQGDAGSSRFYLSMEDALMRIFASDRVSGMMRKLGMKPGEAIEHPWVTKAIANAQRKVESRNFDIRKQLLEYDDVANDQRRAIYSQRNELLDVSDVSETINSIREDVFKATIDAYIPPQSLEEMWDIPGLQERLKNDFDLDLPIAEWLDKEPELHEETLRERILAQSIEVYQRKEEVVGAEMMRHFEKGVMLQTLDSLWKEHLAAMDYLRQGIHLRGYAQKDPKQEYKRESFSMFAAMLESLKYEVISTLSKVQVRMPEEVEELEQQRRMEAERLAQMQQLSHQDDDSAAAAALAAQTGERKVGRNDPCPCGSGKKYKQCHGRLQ
Sialic acid-binding Ig-like lectin 9 (Homo sapiens), sequence (Q9Y336 whole entry): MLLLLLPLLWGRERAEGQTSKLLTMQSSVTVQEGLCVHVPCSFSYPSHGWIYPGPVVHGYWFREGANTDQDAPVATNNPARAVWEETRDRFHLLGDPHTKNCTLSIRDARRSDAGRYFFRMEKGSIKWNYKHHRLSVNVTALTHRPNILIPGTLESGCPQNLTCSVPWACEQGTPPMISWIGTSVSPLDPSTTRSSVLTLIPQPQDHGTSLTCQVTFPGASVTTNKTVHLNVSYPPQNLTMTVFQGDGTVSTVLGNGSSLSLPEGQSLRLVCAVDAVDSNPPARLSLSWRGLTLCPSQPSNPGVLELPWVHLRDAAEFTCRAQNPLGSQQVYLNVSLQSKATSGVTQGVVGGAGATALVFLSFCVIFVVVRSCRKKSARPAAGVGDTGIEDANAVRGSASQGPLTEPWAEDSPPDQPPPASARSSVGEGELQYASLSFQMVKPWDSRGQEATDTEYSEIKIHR

`c1ccc(N2CCCC3(CCN(Cc4cccs4)C3)C2)nc1` (stereo unspecified): the Percent Effect was -7.4% in assay [1]; 16.9% in [2]; -1.46% in assay [3]; -2.35% in assay [4]; -2.81% with Trypanosoma cruzi; -0.913% in [5]. Further, the Percent Effect in assay [6] is 10.4%; in the assay listed under Homo sapiens it was 17.3%; in [7] it was 5.58%; in assay [8], 1.93%; in assay [9] it was -2.5%; in [10] it was -9.64%.
With `CCc1noc(C(C)N2CCNCC2)n1` (stereo unspecified), the Percent Effect is -5.07% in assay [1]; 5.33% in [2]; -11.9% in assay [3]; 0.232% in [4]; -0.602% in the assay with Trypanosoma cruzi; -2.22% in assay [5]. Moreover, the Percent Effect in [6] was 13.3%; in the assay listed under Homo sapiens it was -0.55%; in assay [7], 6.76%; in assay [8], 2.63%; in [9], 2.56%; in assay [10], -9.82%.
`CCc1nc(CC(=O)N2CCCC2CN2CCCC2)cs1` (stereo unspecified): the Percent Effect is -0.0825% in assay [1]; 0% in assay [2]; -3.69% in assay [3]; 1.63% in assay [4]; -2.01% with Trypanosoma cruzi; 5.32% in [5]. Also, the Percent Effect was 11.1% in [6]; -4.98% in the assay listed under Homo sapiens; -5.61% in [7]; 2.63% in assay [8]; 2.56% in [9]; -5.66% in [10].
With `NCC1[C@H]2CN(CCc3ccccc3)C[C@@H]12` (stereo partly specified), the Percent Effect in [1] was -7.01%; in assay [2], 14.3%; in [3], 2.14%; in [4], -1.73%; with Trypanosoma cruzi, -4.5%; in assay [5], -1.37%. Further, the Percent Effect in assay [6] was 11.1%; in the assay listed under Homo sapiens it was 15.4%; in assay [7] it was -0.684%; in assay [8], 6.76%; in assay [9], 0%; in [10] it was -10.2%.
As to `COc1ccc(C)cc1CC(=O)N1CCN(CC(C)O)CC1` (stereo unspecified), the Percent Effect in [1] is -3.62%; in [2], 15.6%; in assay [3], 3.12%; in assay [4] it was 6.85%; in the assay on Trypanosoma cruzi, 5.6%; in assay [5], -5.53%. The Percent Effect is 8.07% in assay [6]; 0.0446% in the assay filed under Homo sapiens; -20.5% in [7]; 4.9% in assay [8]; 18.8% in assay [9]; -7.21% in [10].
With `CC(C)CN1CCCn2nc(CNC(=O)CCCc3cn[nH]c3)cc2C1`, the Percent Effect in assay [3] was -0.885%.

Values taken from ChEMBL document CHEMBL3988442, “University of Dundee, Small-Polar-MMV Screening Library” (2021).
